“And” between values parts separate entries of the source, which are not always exact repeats. Identical values can stand only once. Out of some 5,500 compounds screened, about 2,000 (36%) were called active. Inconclusive results (about 18%) are left out. No stated cut-off is given here; in the data, active means normalized growth mostly below about 0.91 (no sharp cut-off); inconclusive means no clear call, values can overlap the other calls; inactive means mostly above about 0.92. This is one part of the list.
Assay: chemical genetic growth profiling, strain panel (AID 1159580);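 further: tested at 20 µM; growth read once vehicle control cultures reached saturation at 30 °C; 1 = growth at the plate median or of vehicle wells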
Conditions: S. cerevisiae deletion strains, growth OD

Measured: normalized growth

C=CC1=C(C(=O)O)N2C(=O)[C@@H](NC(=O)/C(=N/O)c3csc(N)n3)[C@H]2SC1
inactive: locus YAL013W, strain DEP1, stronger effect = lower value 1 | locus YAL021C, strain ccr4, stronger effect = lower value 1.01 | locus YAL026C, strain drs2, stronger effect = lower value 1.02 | locus YAL030W, strain snc1, stronger effect = lower value 1.01 | locus YBL061C, strain skt5, stronger effect = lower value 1.03 | locus YBR009C, strain hhf1, stronger effect = lower value 1 | locus YBR021W, strain FUR4, stronger effect = lower value 1.02 | locus YBR023C, strain chs3, stronger effect = lower value 1.02 | locus YBR171W, strain sec66, stronger effect = lower value 1.03 | locus YBR229C, strain ROT2, stronger effect = lower value 0.992 | locus YBR231C, strain swc5, stronger effect = lower value 1.01 | locus YBR279W, strain paf1, stronger effect = lower value 1.01 | locus YCL011C, strain gbp2, stronger effect = lower value 1.04 | locus YCL016C, strain dcc1, stronger effect = lower value 1.03 | locus YCL029C, strain bik1, stronger effect = lower value 0.987 | locus YCL061C, strain MRC1, stronger effect = lower value 1.04 | locus YCL069W, strain vba3, stronger effect = lower value 1.02 | locus YCR088W, strain abp1, stronger effect = lower value 1.02 | locus YDL005C, strain med2, stronger effect = lower value 1.02 | locus YDL035C, strain GPR1, stronger effect = lower value 1.03 | locus YDL040C, strain nat1, stronger effect = lower value 1.01 | locus YDL074C, strain BRE1, stronger effect = lower value 1.04 | locus YDL101C, strain DUN1, stronger effect = lower value 0.991 | locus YDL134C, strain PPH21, stronger effect = lower value 0.99 | locus YDL185W, strain tfp1, stronger effect = lower value 0.99 | locus YDL192W, strain arf1, stronger effect = lower value 0.986 | locus YDR001C, strain nth1, stronger effect = lower value 1.02 | locus YDR069C, strain doa4, stronger effect = lower value 1.04 | locus YDR101C, strain arx1, stronger effect = lower value 0.99 | locus YDR137W, strain rgp1, stronger effect = lower value 1.03 | locus YDR150W, strain NUM1, stronger effect = lower value 1.01 | locus YDR159W, strain sac3, stronger effect = lower value 1.02 | locus YDR162C, strain NBP2, stronger effect = lower value 1.03 | locus YDR195W, strain ref2 1 | locus YDR297W, strain sur2, stronger effect = lower value 1.03 | locus YDR318W, strain mcm21, stronger effect = lower value 1.01 | locus YDR334W, strain swr1, stronger effect = lower value 1.02 | locus YDR335W, strain msn5, stronger effect = lower value 1.02 | locus YDR388W, stronger effect = lower value 0.995 | locus YDR392W, strain spt3, stronger effect = lower value 1.01 | locus YDR502C, strain sam2, stronger effect = lower value 0.993 | locus YEL003W, strain gim4, stronger effect = lower value 1.01 | locus YEL037C, strain rad23, stronger effect = lower value 1.02 | locus YEL061C, strain CIN8 (second series), stronger effect = lower value 1.01 | locus YEL061C, strain CIN8, stronger effect = lower value 1.01 | locus YER015W, strain faa2, stronger effect = lower value 1.02 | locus YER016W, strain bim1, stronger effect = lower value 1.02 | locus YER110C, stronger effect = lower value 0.978 | locus YER111C, strain swi4, stronger effect = lower value 1.01 | locus YER155C, strain BEM2 (second series), stronger effect = lower value 1.06 | locus YER155C, strain BEM2, stronger effect = lower value 0.994 | locus YER167W, strain BCK2, stronger effect = lower value 1 | locus YFR010W, strain ubp6, stronger effect = lower value 1.03 | locus YGL078C, strain dbp3, stronger effect = lower value 0.989 | locus YGL086W, strain mad1, stronger effect = lower value 0.999 | locus YGL167C, strain pmr1, stronger effect = lower value 1.01 | locus YGL173C, strain kem1, stronger effect = lower value 1.04 | locus YGL227W, strain vid30, stronger effect = lower value 1.01 | locus YGL240W, strain doc1, stronger effect = lower value 1.01 | locus YGL248W, strain PDE1, stronger effect = lower value 0.989 | locus YGL253W, strain hxk2, stronger effect = lower value 1.01 | locus YGR078C, strain PAC10, stronger effect = lower value 1.07 | locus YGR135W, strain pre9, stronger effect = lower value 0.991 | locus YGR229C, strain SMI1, stronger effect = lower value 1.06 | locus YGR252W, strain gcn5, stronger effect = lower value 1 | locus YHR013C, strain ard1, stronger effect = lower value 1.08 | locus YHR027C, strain rpn1, stronger effect = lower value 1.02 | locus YHR030C, strain SLT2, stronger effect = lower value 1 and 0.986 | locus YHR079C, strain IRE1 (second series), stronger effect = lower value 0.989 | locus YHR079C, strain IRE1, stronger effect = lower value 0.975 | locus YHR094C, strain hxt1, stronger effect = lower value 0.991 | locus YHR129C, strain ARP1, stronger effect = lower value 0.995 | locus YHR142W, strain chs7, stronger effect = lower value 1.01 | locus YHR200W, strain rpn10, stronger effect = lower value 0.988 | locus YIL066C, strain RNR3, stronger effect = lower value 1.01 | locus YIL073C, strain SPO22, stronger effect = lower value 1.04 | locus YIL125W, strain kgd1, stronger effect = lower value 0.991 | locus YIR030C, strain dcg1, stronger effect = lower value 0.989 | locus YJL092W, strain hpr5, stronger effect = lower value 1.02 | locus YJL095W, strain BCK1 (second series), stronger effect = lower value 1.01 | locus YJL095W, strain BCK1, stronger effect = lower value 1.01 and 0.982 | locus YJL115W, strain asf1, stronger effect = lower value 1.05 | locus YJL129C, strain trk1, stronger effect = lower value 1.02 | locus YJL134W, strain LCB3, stronger effect = lower value 0.995 | locus YJL154C, strain vps35, stronger effect = lower value 1.02 | locus YJL164C, strain tpk1, stronger effect = lower value 1.04 | locus YJL166W, strain qcr8, stronger effect = lower value 1.04 | locus YJL168C, strain set2, stronger effect = lower value 0.986 | locus YJL187C, strain SWE1 (second series), stronger effect = lower value 0.997 | locus YJL187C, strain SWE1, stronger effect = lower value 1.03 | locus YJR043C, strain POL32, stronger effect = lower value 1.01

— PubChem BioAssay AID1159580 (chemical genetic matrix, 2015)
